# Screening data deposited in PubChem BioAssay by several laboratories.
# eIF4H inh: inhibitors of RNA binding by human eIF4H; AID 2012; eIF4H fluorescence polarization binding assay; hit rate 0.94% among 290,000; inhibition, % at 35 µM;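 note: calls also rest on retests at 20 µM and on dose response follow-up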
# MLLE-PAM2 inh: inhibitors of microRNA-mediated deadenylation, human PABP1 MLLE binding; P11940; GST-MLLE / FITC-PAM2 fluorescence polarization; inhibition, % at 20 µM; hit rate 0.36% among 360,000; in the data active = inhibition above about 35%, passing the limit was not always enough;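 note: plate controls were DMSO wells with GST-MLLE for no effect and wells lacking GST-MLLE protein for full effect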
# PABP polyA inh: PABP-poly(A) binding inhibition; P11940; PABP-poly(A) RNA binding, fluorescence polarization; inhibition, % at 35 µM; hit rate 1% among 290,000; AID 2014;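 note: calls also rest on retests at 20 µM and on dose response follow-up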
# eIF4E-4G inh: eIF4E/eIF4G interaction inhibition in translation initiation; inhibition, % at 21.7 µM; TR-FRET eIF4E-eIF4GI(517-606) binding, 2 h; hit rate 0.37% among 220,000;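 active = inhibition above about 30%, limit read from the data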;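 note: 0% = full FRET control wells and 100% = background wells lacking eIF4GI fragment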
# PERK inhibitor: human PERK inhibition, primary cell-based screen; CHO PERK-DD fusion, SEAP luminescence translation reporter; inhibition, % at 5.6 µM; Q9NZJ5; hit rate 0.17% among 220,000;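 active = inhibition above the mean inhibition of all tested compounds plus 3 SD, set separately per screening campaign, cut at about 2.9% in these data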;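 note: PERK kinase domain activated by AP20187 dimerizer at 100 nM; 0% = DMSO with dimerizer and 100% = rapamycin at 8.4 µM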
# An asterisk follows results filed as active; ? = inconclusive; / = no result given; ! = a repeat was not active; [ ] = another dose, or the depositor's remark. Hits are enriched below; roughly 1.6% of the tested compounds scored in any of these assays. Unless noted, the rule behind the calls is not given here.
SMILES,eIF4H inh,MLLE-PAM2 inh,PABP polyA inh,eIF4E-4G inh,PERK inhibitor
CCOCc1c(C(=O)Nc2ccccc2N2CCN(C)CC2)oc2ccccc12,/,10,/,/,/
COc1cc(/C=N/n2c(-c3ccc4c(c3)NC(=O)CO4)csc2=Nc2cccc(C)c2)ccc1O,0,-10,-1,2,0
O=C(CC(Sc1ccc(Br)cc1)C(=O)O)c1ccc(F)cc1 (stereo not drawn),-2,39*,-6,/,/
CC(=O)c1cc2cccc(OC3(C)CCN(Cc4ccc5ccccc5c4)C3)c2o1 (stereo not drawn),/,-24,/,/,/
Cc1ccc(Cn2nc(C)c(C(=O)NCC(c3ccc(F)cc3)N3CCOCC3)c2Cl)cc1 (stereo not drawn),/,18,/,/,/
CCOC(=O)Nc1ccc2c(CNC(C)c3ccccc3OC)cc(=O)oc2c1 (stereo not drawn),-10,-1,-6,/,/
Cc1cc(NC(=O)CN2C(=O)NC3(CCCCC3)C2=O)ccc1N1CCCC1,/,-5,/,/,/
CSc1ccccc1NC(=O)CN(C)C(=O)COc1cccc2cccnc12,/,10,/,/,/
Cc1ccc(OCC(=O)NNC(=O)c2ccc(-n3cncn3)c([N+](=O)[O-])c2)cc1,/,-3,/,/,/
OCCCNC(=S)Nc1ccc2nc(-c3ccccn3)c(-c3ccccn3)nc2c1,12,34,38,7,1
CC(C)Oc1ccc(CCC(=O)NNC(=O)CCC(=O)O)cc1,3,3,11,8,3.1*
NC(=O)CSc1nc(C23CC4CC(CC(C4)C2)C3)nc2ccccc12,-1,2,59*,3,0
COc1ccc2c(C#N)c3ccccn3c2c1,17,54*,3,1,1
CC1CCN(CC(=O)Nc2sc3c(c2C#N)CCC3)CC1,50*,-3,60,-3,0
c1ccc(C2=NNC(c3ccccn3)=NN2)nc1,7,43*,-4,/,/
O=S(=O)(O)c1cccc2c(N=Nc3ccc(O)c4ncccc34)cccc12,82*,9,98*,/,/
O=C(O)c1cc(-c2ccco2)nc2ccc(Br)cc12,87*,24,93*!,5,1
COc1ccc(C2/C=C\CN(C(=O)c3ccccc3)[C@H](Cc3ccccc3)C(=O)N2Cc2ccc(F)cc2)cc1 (stereo partly drawn),-10,-13,4,60*,/
Cc1sc2ncnc(SCc3ccc(C(=O)O)cc3)c2c1C,-5,16,4,3,0
Cc1cc2ccccn2c1C(=O)c1ccc(N/N=C/c2ccc(C(=O)O)cc2)c([N+](=O)[O-])c1,96,-36,30,54*,0
C/C(CC(=O)Nc1cc(C)ccn1)=N\NC(=O)c1ccc(C)cc1,-1,1,-2,-1,0
CC(=O)NC(=S)Nc1ccccc1C(=O)Nc1ccccc1,8,32,8,-6,0
COc1ccc(-n2ncc3c2CC(C)(C)CC3NC(=O)c2cnc(C)cn2)cc1 (stereo not drawn),-2,2,2,/,/
O=C(CCCN1C(=O)/C(=C/c2ccccc2)SC1=S)Nc1ccc(C(=O)O)c(O)c1,1,16,12,/,/
CC(C)(C)c1ccc(NC(=O)C2=CN3CCS(=O)(=O)N=C3C=C2)cc1,/,-98,/,/,/
SMILES,eIF4H inh,MLLE-PAM2 inh,PABP polyA inh,eIF4E-4G inh,PERK inhibitor
CCOc1cc(C2C3=C(CCCC3=O)N(CC(=O)O)C3=C2C(=O)CCC3)ccc1OC,6,60*,7,/,/
CN(C)Cc1cc(O)c(CN(C)C)cc1O,80,79*,44,16,2
c1ccc2nc3[nH]cnc3nc2c1,3,49*,7,9,0
O=C(OCCN1C(=O)c2cccc3c(N4CCOCC4)ccc(c23)C1=O)c1ccc(Cl)cc1,?,-12,-5,22,1
O=C(CSc1nc2ccccc2c(=O)n1CCCO)NCc1ccccc1,-13,38*,-1,3,0
Nc1ncnc2c1ncn2[C@@H]1O[C@H](COP(=O)(O)O)[C@@H](O)[C@H]1O,0,-1,7,/,/
Fc1ccc(CSc2ccc(-c3ccco3)nn2)cc1,?,4,68*,0,1
O=C(N1CCOCC1)N1[C@H](COCc2ccccc2)C=CS1(=O)=O,/,7,/,/,/
O=C(NCc1ccc(F)cc1)c1c2c(nc3ccccc13)CCC2,71*,-25,-8,36*,0
O=C(O)c1cccc(S(=O)(=O)Nc2ccc3c(c2)OCO3)c1,7,38*,12,5,1
C=C1C(=O)C23C(O)C1CCC2C12CCCC(C)(COC(C)=O)C1C(O)C3(O)OC2 (stereo not drawn),/,17,/,/,/
Cc1ccc(C(OCC(O)CNCc2ccc(F)cc2)c2ccccc2)cc1 (stereo not drawn),-3,-12,-8,/,/
COc1cc2cc(/C=C/C(=O)c3ccco3)c(Cl)nc2cc1OC,77*,-35,90*,2,-1
COc1cc(/C=C2\CCCc3c2nc2ccccc2c3C(=O)O)cc(OC)c1O,29,18,29,3,0
COc1ccc(C(=O)Cn2nnc(-c3ccccc3NC(=O)C3CCCCC3)n2)cc1,23,-40,62*,-8,0
CCc1cc(=O)oc2cc(C)c(CN3CCCC(C)C3)c(O)c12 (stereo not drawn),63*,5,63*,8,1
COc1cc(/C=C2\SC(c3ccc(C)cc3)=NC2=O)cc(OC)c1O,-11,-115,-6,7,1
O=C(CSc1nnc(-c2ccccc2)c(-c2ccccc2)n1)NCc1ccco1,3,10,0,4,0
O=C(/C=C/c1ccc(O)c(O)c1)O[C@H](Cc1ccc(O)c(O)c1)C(=O)O,98*,/,82*,16,/
COc1ccc(OC)c(C(=O)COC(=O)c2[nH]c(C)c(C(C)=O)c2C)c1,/,7,/,/,/
CC(=C/c1ccccc1)/C=N/n1c(-c2ccco2)n[nH]c1=S,-6,-26,7,2,2
COc1cc(/C=N/Nc2nc(-c3ccc(S(=O)(=O)N(C)C)cc3)cs2)ccc1O,-2,-16,-6,44*,-2
COCCCn1c(SCC(=O)NCc2ccccc2)nc2ccccc2c1=O,-4,5,21,2,-1
CC(C)(C)c1nnc(NS(=O)(=O)c2ccc([N+](=O)[O-])cc2)s1,-12,26,-3,/,/
COc1cc2c(-c3ccc(O)cc3)nc3c(c(C)nn3-c3ccccc3)c2cc1OC,14,8,22,39*,-1
Cc1occc1C(=O)NNC(=O)c1ccc(S(=O)(=O)N(C)C)cc1,/,6,/,/,/
CC(C)N=c1scc(-c2ccco2)n1/N=C/c1ccc(O)c(O)c1,-13,-19,-3,-3,-1
CC(C)C(NC(=O)c1ccccc1F)C(=O)NCCCn1ccnc1 (stereo not drawn),/,26,/,/,/
CC(C)[C@H](NC(=O)N1CC(=O)Nc2ccccc21)C(=O)N1CCC(C(=O)O)CC1,/,-7,/,/,/
